For test [1], the target named is Lysosomal acid glucosylceramidase (Homo sapiens) (UniProt P04062). As to the kind of experiment: Glucocerebrosidase-p2 (AID 348; in the data active means potency below about 10 µM; further: potency means the concentration at half of the fitted maximal effect). The settings on record: purified GBA, blue fluorogenic substrate, 40 min. The method, boiled down: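 Normal human glucocerebrosidase (0.2 nM) with blue fluorogenic substrate (80 uM final) in citrate/phosphate pH 5.9 with 10mM sodium taurocholate, 0.01% tween-20; 40 min RT, NaOH/glycine stop; fluorescence Ex 365/Em 440; AC50 from a titration from 0.6 nM upwards.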

The nature of test [2]: AP1 Signaling Pathway (AID 357).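 Further: ME-180 reporter cells stimulated with EGF at its EC50 level; on the % scale 0 is the no-effect control and ±100 the full control effect.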 The note with it: ME-180 AP-1-bla reporter, EGF-induced, beta-lactamase ratio, 5 h; at 7.69 µM (top of the series) unless noted. In outline:
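Beta-lactamase reporter under AP-1 response element, ME-180 background. Stimulus: EC50 EGF. Compound exposure 5 h, 37 °C. Detection: CCF4, 2.5 h RT, 460/530 nm. Values: AC50 from titration.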

Test [3] has as its target Cytochrome P450 1A2 (Homo sapiens) (UniProt P05177). As to the kind of experiment: p450-cyp1a2 (AID 410; calls by dose curve; further: potency means the concentration at half of the fitted maximal effect). The note with it: recombinant CYP1A2, luciferin-ME demethylation, luminescence; series mostly up to 57 µM. The method, boiled down:
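O-Demethylation of luciferin 6' methyl ether by human CYP1A2 is monitored as luciferase luminescence. Substrate sits at Km (100uM); enzyme is 20nM. Values are scaled to 57 uM furafylline as maximal inhibition.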

Test [4] is described as follows: NFAT Signaling Pathway (AID 444).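 Further: carbachol stimulus at about its EC50 of 1 µM final; on the % scale 0 is the no-effect control and ±100 the full control effect.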 The note with it: Jurkat NFAT-bla M1, carbachol, beta-lactamase ratio, 5 h; at 7.69 µM (top of the series) unless noted. In outline:
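Jurkat cells with NFAT-driven β-lactamase reporter and co-expressed M1 receptor, stimulated with carbachol (final 1 uM, ~EC50), compound titration, 5 h at 37 °C. CCF4 loaded 1 h at RT; 460/530 nm ratio gave %activity and AC50.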

Test [5] can be described thus: Stat Signaling Pathway (AID 446).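 Further: ME-180 cervical cancer cells given 40 pM IL-6 alongside compound; SIE-controlled beta-lactamase reporter measured as 460/530 nm FRET emission ratio; on the % scale 0 is the no-effect control and ±100 the full control effect.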 The settings on record: ME-180 (cervical carcinoma) SIE beta-lactamase reporter, IL-6 stimulated, 5 h; at 7.69 µM (top of the series) unless noted. The method, boiled down: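 Overnight-plated ME-180 cells bearing a STAT Inducible Element beta-lactamase reporter; 5 h co-exposure to compound and 40 pM IL-6; values normalized to 300 pM IL-6 and 125 nM JAK inhibitor controls.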

In test [6] the target is Glucocorticoid receptor (Homo sapiens) (UniProt P04150). The experiment in a line: GR-EFC Redistribution (AID 451; calls by dose curve; further: potency means the concentration at half of the fitted maximal effect). The settings on record: CHO-K1 GR-EFC translocation, beta-gal luminescence, 2 h. The method, boiled down: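 CHO-K1 cells expressing nuclear EA and GR-ED fragments of b-gal; compounds titrated up to 46 uM final, 2 h at 37 C. GR nuclear translocation read as complemented b-gal luminescence after 1 h RT detection.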

The target in test [7] is Mitogen-activated protein kinase 10 (Mus musculus) (UniProt Q61831). The experiment in a line: JNK3 AlphaScreen Assay (AID 530).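 Further: kinase came from lysate of stimulated human HepG2 cells; signal reports phosphorylation of biotinylated GST-cJun 1-79 at Ser73 with 10 µM ATP; on the % scale 0 is the no-effect control and ±100 the full control effect.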 The settings on record: JNK3 lysate, c-Jun phosphorylation; series mostly up to 57.1 µM. In outline: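 Activity was read by AlphaScreen after JNK3-containing HepG2 lysate (cytokine pre-activated) phosphorylated biotinylated GST-cJun with 10 uM ATP at room temperature. Phospho-Ser73 cJun antibody with Protein-A acceptor beads provided detection.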

Test [8] deals with 3',5'-cyclic-AMP phosphodiesterase 4B (Homo sapiens) (UniProt Q07343). As to the kind of experiment: qHTS Assay for Inhibitors of PDE-IV (AID 607; active means well fitted activation curve with a large enough effect in the main read-out, with a control signal flat, not every such curve was filed as active; further: % of control where 0% means no effect). The settings on record: HEK293 ACTOne CNG channel cells, membrane potential fluorescence; series mostly up to 22.9 µM. The method, boiled down: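 Live HEK293 cells with a modified cyclic nucleotide-gated (CNG) channel report intracellular cAMP via membrane-potential dye fluorescence (ex 535/em 590 nm). Endogenous PDE-IV was targeted. Compounds were tested at up to 22.9 uM final; RO 20-1724 100 uM served as control.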
Background: Quantitative high-throughput screening tests each substance at several concentrations.

Test [9] in a line: Primary qHTS for small molecule stabilizers of the endoplasmic reticulum resident proteome: Secreted ER Calcium Modulated Protein (SERCaMP) assay (AID 1508630; active means well fitted curve in the direction sought with a large enough effect; an effect the other way counts as inactive or inconclusive; further: on the % scale 0 is the no-effect control and ±100 the full control effect). The settings on record: SH-SY5Y GLuc-SERCaMP (Gaussia luciferase released on ER calcium loss) secretion, thapsigargin, luminescence; series mostly up to 38.4 µM. The method, boiled down: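 The SH-SY5Y reporter protocol was run at 3 concentrations up to 38.3 uM (primary) or 11 concentrations (follow-up): 16 h compound, 100 nM thapsigargin for 4 h, then extracellular luciferase luminescence.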

For test [10], the target named is Cytochrome P450 2C9 (Homo sapiens) (UniProt P11712). As to the kind of experiment: qHTS Assay for Inhibitors and Substrates of Cytochrome P450 2C9 (AID 883; active means well fitted curve in the direction sought with a large enough effect; an effect the other way counts as inactive or inconclusive; further: potency means the concentration at half of the fitted maximal effect; nearly all actives have a fitted effect of over 60% in size). The note with it: recombinant CYP2C9, luciferin-H luminescence, 60 min; series mostly up to 57.1 µM. The method, boiled down: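 Human CYP2C9 (10nM) with Luciferin-H at 100uM (its KM) in 25mM KPO4; compound preincubated 10 min at 37C, then NADPH regeneration for 60 min at 37C. Luciferin read by luminescence after detection reagent; normalized to 57uM sulphaphenazole as full inhibition.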

Test [11] has as its target Cytochrome P450 2C19 (Homo sapiens) (UniProt P33261). The experiment in a line: qHTS Assay for Inhibitors and Substrates of Cytochrome P450 2C19 (AID 899; active means well fitted curve in the direction sought with a large enough effect; an effect the other way counts as inactive or inconclusive; further: potency means the concentration at half of the fitted maximal effect; nearly all actives have a fitted effect of over 60% in size). The note with it: recombinant CYP2C19, luciferin-H EGE luminescence; series mostly up to 57.1 µM. The method, boiled down: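 5 nM human CYP2C19 with 10uM Luciferin-H EGE (at KM) in 50mM KPO4, compound preincubated 10 min at 37C, then NADPH regeneration for 60 min at 37C. Luciferin read by luminescence after detection reagent; normalized to 57uM ketoconazole as full inhibition.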

The target in test [12] is Glucocorticoid receptor (Homo sapiens) (UniProt P04150). As to the kind of experiment: GR-GFP Redistribution (AID 450;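 active means compounds whose dose series gives a full or clear partial fitted curve of increased nuclear translocation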; further: potency means the concentration at half of the fitted maximal effect). The settings on record: U2OS GR-GFP nuclear translocation, laser cytometry, 2 h.
In test [13] the target is Cytochrome P450 3A4 (Homo sapiens) (UniProt P08684). As to the kind of experiment: qHTS Assay for Activators of Cytochrome P450 3A4 (AID 885; active means well fitted curve in the direction sought with a large enough effect; an effect the other way counts as inactive or inconclusive; further: nearly all actives have a fitted effect of over 65% in size). The note with it: recombinant CYP3A4, Luciferin-PPXE luminescence, 60 min; series mostly up to 57.1 µM. The method, boiled down: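 Using 20nM recombinant human CYP3A4 in potassium phosphate (200mM), substrate Luciferin-PPXE at 25uM, luminescent luciferin detection followed a 60-min RT NADPH reaction; data scaled to 57 uM ketoconazole.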

The target is the same in test [14]. As to the kind of experiment: qHTS Assay for Inhibitors and Substrates of Cytochrome P450 3A4 (AID 884; active means well fitted curve in the direction sought with a large enough effect; an effect the other way counts as inactive or inconclusive; further: nearly all actives have a fitted effect of over 50% in size; further: potency means the concentration at half of the fitted maximal effect). The note with it: recombinant CYP3A4, Luciferin-PPXE luminescence; series mostly up to 57.1 µM. In outline:
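Luminescent readout of luciferin produced by CYP3A4 (20 nM) dealkylation of Luciferin-PPXE, 25 uM (its KM). NADPH-driven reaction ran 60 min at RT after 10 min compound preincubation; data scaled to 57 uM ketoconazole as 100% inhibition.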

The structures appear in SMILES notation. A number with no mark means an inactive call. Results filed as inconclusive are left out. The source made the active and inactive calls. Unless noted, the call rests on the fitted dose curve; in most records, active means well fitted curve in either direction with a large enough effect (not every such curve was filed as active); inconclusive means small, poorly fitted or top-dose-only effect, or another doubt; inactive means flat fitted curve, though single readings scatter.

Cytochrome P450 3A4 (Homo sapiens), sequence (P08684 whole entry, looked up): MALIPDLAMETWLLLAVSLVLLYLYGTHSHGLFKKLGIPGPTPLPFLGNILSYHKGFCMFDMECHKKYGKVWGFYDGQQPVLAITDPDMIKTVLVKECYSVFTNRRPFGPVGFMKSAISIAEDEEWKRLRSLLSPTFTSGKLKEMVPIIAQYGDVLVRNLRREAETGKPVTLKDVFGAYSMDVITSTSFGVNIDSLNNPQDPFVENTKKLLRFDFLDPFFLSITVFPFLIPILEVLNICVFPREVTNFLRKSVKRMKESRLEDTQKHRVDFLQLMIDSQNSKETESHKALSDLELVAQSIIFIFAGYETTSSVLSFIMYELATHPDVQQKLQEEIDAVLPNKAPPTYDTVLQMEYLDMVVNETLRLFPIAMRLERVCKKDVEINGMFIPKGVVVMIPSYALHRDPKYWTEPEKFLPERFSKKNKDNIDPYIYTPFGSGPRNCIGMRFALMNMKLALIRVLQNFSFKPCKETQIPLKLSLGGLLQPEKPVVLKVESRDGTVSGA
Glucocorticoid receptor (Homo sapiens), sequence (P04150 whole entry, looked up, the tested form may be a part): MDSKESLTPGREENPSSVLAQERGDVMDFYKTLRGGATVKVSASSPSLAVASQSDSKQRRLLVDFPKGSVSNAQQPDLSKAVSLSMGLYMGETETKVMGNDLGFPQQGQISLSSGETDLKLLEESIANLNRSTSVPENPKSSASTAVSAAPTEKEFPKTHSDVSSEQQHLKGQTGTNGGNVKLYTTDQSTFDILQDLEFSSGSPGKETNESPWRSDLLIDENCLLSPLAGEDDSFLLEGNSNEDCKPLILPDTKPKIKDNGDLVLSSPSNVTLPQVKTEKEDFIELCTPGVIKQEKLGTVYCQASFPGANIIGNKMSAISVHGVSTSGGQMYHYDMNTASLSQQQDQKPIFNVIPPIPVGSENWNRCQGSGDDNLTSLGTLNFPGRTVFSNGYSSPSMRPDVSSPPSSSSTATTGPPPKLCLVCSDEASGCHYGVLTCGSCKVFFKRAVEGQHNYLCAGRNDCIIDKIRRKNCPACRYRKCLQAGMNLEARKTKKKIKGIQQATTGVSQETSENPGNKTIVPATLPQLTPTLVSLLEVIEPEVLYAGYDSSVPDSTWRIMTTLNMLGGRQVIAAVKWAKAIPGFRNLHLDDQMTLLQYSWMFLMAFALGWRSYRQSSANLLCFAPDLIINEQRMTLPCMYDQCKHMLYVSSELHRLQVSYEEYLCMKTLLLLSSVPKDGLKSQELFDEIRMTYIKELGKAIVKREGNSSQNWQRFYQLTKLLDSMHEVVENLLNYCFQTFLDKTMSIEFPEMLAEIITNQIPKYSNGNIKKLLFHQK
Cytochrome P450 1A2 (Homo sapiens), sequence (P05177 whole entry, looked up): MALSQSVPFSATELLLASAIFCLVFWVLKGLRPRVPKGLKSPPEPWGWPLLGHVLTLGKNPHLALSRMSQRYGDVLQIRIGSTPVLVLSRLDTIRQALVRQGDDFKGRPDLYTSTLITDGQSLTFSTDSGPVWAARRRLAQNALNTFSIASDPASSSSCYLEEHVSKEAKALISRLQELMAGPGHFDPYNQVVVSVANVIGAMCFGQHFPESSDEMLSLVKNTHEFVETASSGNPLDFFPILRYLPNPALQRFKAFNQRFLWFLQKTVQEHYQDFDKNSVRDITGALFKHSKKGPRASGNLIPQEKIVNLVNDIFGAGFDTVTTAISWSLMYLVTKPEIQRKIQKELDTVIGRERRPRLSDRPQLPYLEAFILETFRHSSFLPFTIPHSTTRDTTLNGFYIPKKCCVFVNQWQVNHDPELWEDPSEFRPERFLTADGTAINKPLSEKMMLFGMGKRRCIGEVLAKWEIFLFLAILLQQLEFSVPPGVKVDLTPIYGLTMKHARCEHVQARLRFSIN
Lysosomal acid glucosylceramidase (Homo sapiens), sequence (P04062 whole entry, looked up): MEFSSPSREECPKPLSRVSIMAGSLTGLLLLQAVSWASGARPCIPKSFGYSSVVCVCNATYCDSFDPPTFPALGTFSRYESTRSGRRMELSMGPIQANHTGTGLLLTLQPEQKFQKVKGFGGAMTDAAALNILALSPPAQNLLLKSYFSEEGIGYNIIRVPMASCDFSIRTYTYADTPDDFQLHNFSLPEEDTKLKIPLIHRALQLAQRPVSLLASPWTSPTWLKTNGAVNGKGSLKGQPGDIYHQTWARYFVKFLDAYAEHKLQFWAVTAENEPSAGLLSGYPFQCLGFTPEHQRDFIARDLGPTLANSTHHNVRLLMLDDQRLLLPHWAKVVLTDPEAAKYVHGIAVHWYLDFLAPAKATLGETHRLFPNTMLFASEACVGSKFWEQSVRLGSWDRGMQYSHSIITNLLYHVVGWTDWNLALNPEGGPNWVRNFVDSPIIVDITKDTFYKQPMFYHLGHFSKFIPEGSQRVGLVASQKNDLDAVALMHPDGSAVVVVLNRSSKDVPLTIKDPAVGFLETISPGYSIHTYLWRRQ
3',5'-cyclic-AMP phosphodiesterase 4B (Homo sapiens), sequence (Q07343 whole entry, looked up): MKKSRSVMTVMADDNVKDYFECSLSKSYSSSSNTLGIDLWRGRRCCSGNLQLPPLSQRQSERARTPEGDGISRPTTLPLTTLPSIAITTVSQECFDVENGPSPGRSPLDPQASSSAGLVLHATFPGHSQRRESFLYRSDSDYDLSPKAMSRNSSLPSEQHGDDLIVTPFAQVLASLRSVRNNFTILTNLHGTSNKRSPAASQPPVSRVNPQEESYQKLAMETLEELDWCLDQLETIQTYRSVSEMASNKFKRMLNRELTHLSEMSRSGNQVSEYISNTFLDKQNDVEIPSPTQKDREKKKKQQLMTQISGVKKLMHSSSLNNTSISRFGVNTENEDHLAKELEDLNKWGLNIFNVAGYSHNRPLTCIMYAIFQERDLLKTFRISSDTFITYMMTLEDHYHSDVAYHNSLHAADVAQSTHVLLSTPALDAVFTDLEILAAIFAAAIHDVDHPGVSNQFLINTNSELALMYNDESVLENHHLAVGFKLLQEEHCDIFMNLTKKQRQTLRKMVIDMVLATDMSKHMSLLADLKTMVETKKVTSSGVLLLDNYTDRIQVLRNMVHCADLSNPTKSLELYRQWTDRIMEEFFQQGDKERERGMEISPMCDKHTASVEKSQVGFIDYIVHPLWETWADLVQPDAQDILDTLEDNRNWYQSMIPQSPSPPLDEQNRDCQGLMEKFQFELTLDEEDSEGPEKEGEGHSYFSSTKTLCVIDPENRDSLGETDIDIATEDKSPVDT
Cytochrome P450 2C9 (Homo sapiens), sequence (P11712 whole entry, looked up): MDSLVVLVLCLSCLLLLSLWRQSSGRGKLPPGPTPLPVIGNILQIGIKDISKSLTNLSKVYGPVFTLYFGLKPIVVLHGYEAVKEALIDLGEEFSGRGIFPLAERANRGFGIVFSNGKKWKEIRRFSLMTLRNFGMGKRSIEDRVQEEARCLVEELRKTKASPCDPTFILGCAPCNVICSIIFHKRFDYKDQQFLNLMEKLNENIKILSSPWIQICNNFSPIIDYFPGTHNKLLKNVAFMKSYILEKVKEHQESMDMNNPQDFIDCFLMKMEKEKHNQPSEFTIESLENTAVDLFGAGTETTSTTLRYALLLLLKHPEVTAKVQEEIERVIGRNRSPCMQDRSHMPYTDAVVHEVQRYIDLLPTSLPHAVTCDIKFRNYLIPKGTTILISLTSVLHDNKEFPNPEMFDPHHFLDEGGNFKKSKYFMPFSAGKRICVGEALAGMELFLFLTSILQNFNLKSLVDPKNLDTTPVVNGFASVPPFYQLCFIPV
Cytochrome P450 2C19 (Homo sapiens), sequence (P33261 whole entry, looked up): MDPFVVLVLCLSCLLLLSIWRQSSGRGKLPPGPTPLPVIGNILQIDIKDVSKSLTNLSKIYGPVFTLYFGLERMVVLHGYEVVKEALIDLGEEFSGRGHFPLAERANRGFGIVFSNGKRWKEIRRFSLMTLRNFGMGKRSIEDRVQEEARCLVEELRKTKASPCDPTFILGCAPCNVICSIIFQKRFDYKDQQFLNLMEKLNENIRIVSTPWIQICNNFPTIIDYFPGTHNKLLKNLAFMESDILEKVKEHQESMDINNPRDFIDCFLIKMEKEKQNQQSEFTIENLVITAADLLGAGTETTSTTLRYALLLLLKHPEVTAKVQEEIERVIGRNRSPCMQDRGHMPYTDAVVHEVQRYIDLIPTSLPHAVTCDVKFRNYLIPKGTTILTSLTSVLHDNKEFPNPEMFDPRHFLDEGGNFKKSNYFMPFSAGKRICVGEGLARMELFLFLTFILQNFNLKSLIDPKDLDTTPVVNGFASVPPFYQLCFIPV

Turning to `CC(C)NC(=O)N1CCC2(CC1)CCN(C(=O)c1cccn1C)CC2`, the Potency was above 11.4 µM in test [1] and above 46 µM in test [6]. Moreover, the activity change, negative = inhibition in test [2] is 15.2%; in test [4], 7.13%. The Potency entry in test [3], in test [7] and in [8] was “inactive” each time. Moreover, the activity, negative = inhibition in [5] was 2.35%. Further, in [9], the result was inactive.

In the case of `COCC(=O)N1CCC2(CC1)CN(C(=O)Nc1ccccc1)C2`, the Potency is above 11.4 µM in [1]; 12.6 µM (active) in test [3]; above 46 µM in [6]; 1.58 µM (active) in test [10]; 5.01 µM (active) in [11]. Also, the results for the activity change, negative = inhibition in test [2] and in test [4] were 7.47% and 18.9%, respectively. Besides, in test [5], the activity, negative = inhibition is -7.39%. Besides, the Potency entry in [7] and in test [8] was “inactive” each time. Besides, in [9], the outcome was inactive.

For the compound `CS(=O)(=O)N1CCC2(CCN(Cc3nccs3)CC2)CC1`, the Potency in test [1] was above 11.4 µM; in [6] it was above 46 µM. The activity change, negative = inhibition in [2] was 3.17%; in [4] it was 9.85%. Also, the Potency result in test [3], in test [7] and in [8] was “inactive” throughout. For the same compound, the activity, negative = inhibition in test [5] was -5.91%. For the same compound, the result in test [9] was inactive.

In the case of `COC(=O)N1CCC2(CCCN(C(=O)Nc3ccccc3)C2)CC1`, the values for the Potency in test [1] and in [6] were above 11.4 µM and above 46 µM, respectively. Besides, the activity change, negative = inhibition in test [2] was -8.56%; in test [4], 8.44%. Further, the Potency result in test [3], in [7] and in test [8] was “inactive” each time. For the same compound, the activity, negative = inhibition in test [5] is -0.296%. In addition, the result in [9] was inactive.

Turning to `COc1ccc(-n2c(=O)c(C)nc3cnc(N(C)C)nc32)cc1`, the values for the Potency in test [1], in test [3] and in [12] were above 11.4 µM, 6.31 µM (active) and above 9.22 µM, respectively. In addition, the activity change, negative = inhibition in [2] was -8.91%; in test [4], 5.39%. In addition, the activity, negative = inhibition in test [5] is -5.54%. Besides, the Potency result in test [7], in test [8] and in test [13] was “inactive” throughout. Also, in test [9], the result was inactive.

In the case of `CC(=O)N1CCC2(CC1)CCN(c1ccccn1)CC2`, the Potency in test [1] was above 11.4 µM; in test [6] it was above 46 µM. Moreover, the activity change, negative = inhibition was 1.64% in [2] and -29.8% in test [4]. In addition, the Potency entry in test [3], in test [7] and in test [8] was “inactive” in each case. Further, the activity, negative = inhibition in test [5] was 6.98%. The result in test [9] was inactive.

In the case of `COc1ccc(NC(=O)N2CCC3(CC2)CCN(C(=O)c2ccco2)CC3)cc1`, the Potency is above 11.4 µM in test [1], 20 µM (active) in [3] and above 46 µM in test [6]. Moreover, the activity change, negative = inhibition in test [2] is -4.61%; in [4] it was 3.53%. For the same compound, the activity, negative = inhibition in [5] was -1.71%. Besides, the Potency entry in [7] and in test [8] was “inactive” each time. The result in [9] was inactive.

For the compound `O=C(c1cccc(F)c1)N1CCC[C@@]2(CCN(c3cccc(-c4ccccc4)c3)C2)C1`, the Potency is above 11.4 µM in test [1], 15.8 µM (active) in test [3], above 46 µM in [6] and 7.94 µM (active) in [14]. In addition, the activity change, negative = inhibition is 4.68% in test [2] and -14.4% in [4]. Besides, the activity, negative = inhibition in test [5] was -5.9%. Besides, the Potency entry in test [7], in test [8] and in [13] was “inactive” throughout. Besides, in [9], the outcome was inactive.

As for `O=C(Nc1cccc(F)c1)N1CCC2(CC1)CCN(C(=O)c1ccco1)CC2`, the Potency is above 11.4 µM in test [1] and above 46 µM in [6]. Moreover, the figures for the activity change, negative = inhibition in test [2] and in test [4] were -3.88% and 4.6%, respectively. The Potency result in test [3], in test [7], in test [8] and in test [14] was “inactive” each time. In test [5], the activity, negative = inhibition was 4.97%. For the same compound, the outcome in test [9] was inactive.

On to `Cn1cccc1C(=O)N1CCC2(CC1)CCN(c1ncccn1)CC2`, for which the Potency was above 11.4 µM in test [1] and above 46 µM in test [6]. In addition, the activity change, negative = inhibition in test [2] was 0.908%; in test [4], 5.08%. Further, the Potency entry in [3], in test [7], in test [8] and in test [14] was “inactive” each time. Further, the activity, negative = inhibition in [5] is -4.72%. In addition, the result in [9] was inactive.

For the origin of these results see PubChem BioAssay (NCATS).
